We go through eleven molecules from PubChem BioAssay (NCI).

About 83,000 compounds went through this panel and 20% of them were active in at least one assay; those are over-represented in the sample as a whole.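 Interpretation: 100, growth as untreated; towards 0, rising growth inhibition; 0, no net growth; 0 to -100, cell death. Compounds scoring below 10 were considered active.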 Values without a mark were called inactive. The source made the active and inactive calls.

Holding throughout (assay): NCI-60 one-dose screen, 48 h (100 = growth as untreated, 0 = no growth, -100 = all killed)
Settings in all cases: 10 µM unless noted

For assay [1], the system named is RPMI-8226 leukemia.
In assay [2] the test system is OVCAR-8 ovarian.
For assay [3], the system named is OVCAR-4 ovarian.
Assay [4] deals with SK-OV-3 ovarian.
Assay [5] concerns IGROV1 ovarian.
In assay [6] the test system is OVCAR-3 ovarian.
Assay [7] relates to NCI/ADR-RES ovarian.
The test system of assay [8] is BT-549 breast.
For assay [9], the system named is MDA-MB-435 melanoma.
Assay [10] concerns SW-620 colon.
The subject of assay [11] is MCF7 breast.
Assay [12] deals with HCT-116 colon.
The subject of assay [13] is HCC-2998 colon.
The test system of assay [14] is KM12 colon.
In assay [15] the test system is OVCAR-5 ovarian.
Assay [16] relates to HS 578T breast.
For assay [17], the system named is T-47D breast.

On to `Cc1cc(CC(=O)O)n(C)c1C(=O)c1ccc(Cl)cc1`, for which the growth in assay [1] was 103%; in assay [2] it was 97.7%; in assay [3], 119%; in assay [4], 119%; in assay [5], 114%; in assay [6] it was 118%. Moreover, the growth is 97.8% in assay [7]; 101% in assay [8]; 106% in assay [9]; 103% in assay [10]; 120% in [11]; 102% in assay [12]. Moreover, the growth in assay [13] is 108%; in [14] it was 105%.

On to `Cc1cc(C)c(OC(=O)CSc2nc3ccccc3c(=O)n2CCc2ccccc2)cc1C`, for which the growth in assay [2] was 95.3%; in assay [15], 110%; in assay [3], 101%; in [4] it was 95.7%; in assay [5] it was 89.4%; in assay [6], 99%. Besides, the growth in [16] was 94.5%; in assay [7] it was 89.3%; in assay [17] it was 90.5%; in [8] it was 104%; in [9], 100%; in assay [10], 103%. In addition, the results for the growth in assay [12], in assay [13] and in assay [14] were 80.1%, 102% and 92%, respectively.

Regarding `CC/C=C\C=C/C(=O)N/C=C/CC1Cc2cccc(O)c2C(=O)O1` (configuration not stated), the growth in [2] was 90.5%; in assay [15], 91%; in [3], 80.2%; in assay [4], 63.9%; in assay [5] it was 79.1%; in [6], 86%. The growth was 50.7% in assay [16]; 57.2% in assay [7]; 67.2% in assay [17]; 75.2% in assay [8]; -52.1% (active) in [9]; 26.9% in [10]. Also, the growth is 67.3% in [11], 33.8% in assay [12] and 42.1% in assay [14].

In the case of `O=C1N(C2CCCCC2)C(=O)N1C1CCCCC1`, the growth in assay [1] is -16.7% (active); in [15], 28.9%; in assay [4], 71.8%; in assay [6] it was 59.7%; in assay [16], -2.96% (active); in [7], 35.5%. For the same molecule, the growth was 43.7% in assay [17]; 33.6% in assay [8]; 57.4% in assay [9]; 48.5% in assay [10]; 44.2% in [12]; 49.3% in assay [13]. In addition, the growth in assay [14] was 7.4% (active).

As to `CC(c1ccccn1)C(C)(O)C(C)c1ccccn1` (configuration not stated), the growth was 101% in assay [2]; 98% in [15]; 112% in assay [3]; 114% in [4]; 112% in assay [5]; 106% in [6]. The growth in assay [16] is 104%; in assay [7] it was 107%; in [17], 118%; in assay [8], 108%; in assay [9], 104%; in assay [10], 112%. For the same molecule, the growth was 103% in assay [11], 108% in [12], 104% in [13] and 105% in assay [14].

As to `CCCCCCCC/C=C/CCCCCCCC1=NC(C)(C)CN1CCO`, the growth in assay [2] is 45%; in [15] it was 87.3%; in assay [3], 52.3%; in [4], 78.6%; in assay [5], -40.5% (active); in assay [6], 32.8%. Besides, the growth in assay [16] is 35.1%; in assay [7] it was 77.3%; in assay [17] it was 0.508% (active); in assay [8], 78.1%; in [9], -31.9% (active); in [10], -66.3% (active). Moreover, the growth was -55.5% (active) in [11], -68% (active) in [12], -86.6% (active) in [13] and -68.5% (active) in assay [14].

Regarding `CCCCCCCCCCCCCCCCCC1=NC(C)(C)CN1CCO`, the growth in assay [2] is 1.75% (active); in [15], 82.4%; in assay [3], 33.5%; in [4], -36.2% (active); in [5], -26.4% (active); in assay [6] it was -9.27% (active). The growth in [16] is -38.4% (active); in assay [7], 55.5%; in assay [17], -23.9% (active); in assay [8], 58.9%; in [9], -60.1% (active); in assay [10], -60.4% (active). For the same molecule, the growth in assay [11] is -59.5% (active); in assay [12], -67% (active); in assay [13], -87.6% (active); in [14], -76.3% (active).

As to `Cc1cccc(Cl)c1NC(=O)c1ccc2nc(NC(=O)NC3CC(C)(C)NC(C)(C)C3)sc2c1`, the growth was 87.1% in [1]; 78% in assay [15]; 95.3% in assay [3]; 76.3% in [4]; 65.2% in assay [5]; 99.7% in assay [6]. Further, the growth was 30.8% in assay [16]; 118% in assay [7]; 54% in assay [17]; 95% in [8]; 90% in assay [9]; 110% in assay [10]. For the same molecule, the growth in [11] is 86.5%; in assay [12], 89.1%; in assay [13], 96.5%; in assay [14], 110%.

On to `CC1CC(C)/C(=N/NC(N)=O)C(C(O)CC2CCC(=O)NC2=O)C1` (configuration not stated), for which the growth in [1] was 50.4%; in assay [15], 52.1%; in [3] it was 57.7%; in assay [4], 49.2%; in assay [5], 30.1%; in [6] it was 53.6%. The growth was 10% in assay [16]; 42.6% in assay [7]; 42.5% in [17]; 53.1% in assay [8]; 34.3% in assay [9]; 34.3% in [10]. Moreover, the growth in [11] is 36.7%; in [12], 24%; in assay [13], 58.8%; in assay [14], 32.3%.

Take `Nc1ccc(S(=O)(=O)Nc2ncccn2)cc1`: the growth in [1] is 112%; in [2], 102%; in assay [3] it was 112%; in assay [4] it was 116%; in assay [5], 116%; in assay [6], 115%. Also, the growth in [16] was 133%; in assay [7], 105%; in assay [8], 119%; in [9], 108%; in assay [10], 105%; in assay [11], 101%. The growth is 113% in assay [12], 104% in assay [13] and 108% in assay [14].

For the molecule `CC(C)COCC(CN(Cc1ccccc1)c1ccccc1)N1CCCC1` (configuration not stated), the growth was 46.4% in [1]; 49.9% in assay [3]; 74.9% in assay [4]; 53.3% in assay [5]; 72.4% in [6]; 81.6% in assay [16]. Besides, the growth was 65.2% in assay [7]; 66.1% in assay [17]; 62.2% in assay [8]; 72.4% in [9]; 70.1% in assay [10]; 45.8% in [11]. Further, the growth in assay [12] was 36.7%; in assay [13], 44.8%; in [14], 56.2%.
